Measurements reported in PMC7862700, “An all-to-all approach to the identification of sequence-specific readers for epigenetic DNA modifications on cytosine”.

Key:
Test in all cases: DAPPL (digital affinity profiling via proximity ligation, sequencing); 10 mM Tris-HCl pH 7.5, 50 mM NaCl, 1 mM DTT, 4% glycerol, room temperature, 30 min; GST-TFs on glutathione beads, 16-mer random dsDNA library, 0.1% formaldehyde crosslink after washing; high values mean tight binding
FEV = molecular target: T1, FEV (Homo sapiens, UniProt Q99581 1-238); settings: protein: recombinant; tags: N-terminal GST; dsDNA, one strand shown
T1 sequence: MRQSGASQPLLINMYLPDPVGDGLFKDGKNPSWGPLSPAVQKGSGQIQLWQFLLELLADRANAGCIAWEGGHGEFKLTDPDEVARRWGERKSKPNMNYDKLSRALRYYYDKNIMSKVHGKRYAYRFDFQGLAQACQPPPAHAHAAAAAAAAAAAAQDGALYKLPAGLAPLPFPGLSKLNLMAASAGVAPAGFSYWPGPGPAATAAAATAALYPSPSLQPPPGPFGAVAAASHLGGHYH
How it was run: (§1)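 Sequencing on an Illumina NextSeq500 followed washing, crosslinking with 0.1% formaldehyde, proximity ligation (BsaI/T4 ligase, 1 h, 37 °C) and PCR amplification of pools that had been incubated for 30 min at room temperature with 200 nmole of a random double-stranded 16-mer DNA library in Tris/NaCl/DTT/glycerol buffer. Each pool held DNA-barcoded human transcription factors, expressed in yeast as GST fusions and captured on glutathione beads, plus a tag-only sample. Binding signal is a hexamer's read frequency for a factor divided by its frequency in the tag-only sample.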

ETV5 = ETV5 (Homo sapiens, UniProt P41161 1-510); settings: protein: recombinant; tags: N-terminal GST; dsDNA, one strand shown
ETV5, sequence (P41161 whole entry): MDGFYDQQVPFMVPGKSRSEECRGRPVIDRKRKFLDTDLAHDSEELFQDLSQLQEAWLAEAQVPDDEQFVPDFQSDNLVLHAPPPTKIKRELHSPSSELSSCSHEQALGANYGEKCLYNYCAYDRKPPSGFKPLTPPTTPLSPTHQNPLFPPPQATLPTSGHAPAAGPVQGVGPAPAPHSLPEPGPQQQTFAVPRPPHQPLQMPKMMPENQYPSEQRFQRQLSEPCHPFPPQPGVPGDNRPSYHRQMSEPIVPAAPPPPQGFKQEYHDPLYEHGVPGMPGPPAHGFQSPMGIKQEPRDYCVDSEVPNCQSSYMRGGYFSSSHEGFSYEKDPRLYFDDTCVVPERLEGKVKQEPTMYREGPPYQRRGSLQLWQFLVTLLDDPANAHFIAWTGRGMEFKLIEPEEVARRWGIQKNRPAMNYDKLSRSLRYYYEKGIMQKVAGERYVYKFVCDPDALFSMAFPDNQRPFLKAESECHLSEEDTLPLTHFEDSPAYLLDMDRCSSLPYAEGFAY
How it was run: as §1

HSF1 = HSF1 (Homo sapiens, UniProt Q00613 1-529); settings: protein: recombinant; tags: N-terminal GST; chain copies: 3; dsDNA, one strand shown
HSF1, sequence (Q00613 whole entry): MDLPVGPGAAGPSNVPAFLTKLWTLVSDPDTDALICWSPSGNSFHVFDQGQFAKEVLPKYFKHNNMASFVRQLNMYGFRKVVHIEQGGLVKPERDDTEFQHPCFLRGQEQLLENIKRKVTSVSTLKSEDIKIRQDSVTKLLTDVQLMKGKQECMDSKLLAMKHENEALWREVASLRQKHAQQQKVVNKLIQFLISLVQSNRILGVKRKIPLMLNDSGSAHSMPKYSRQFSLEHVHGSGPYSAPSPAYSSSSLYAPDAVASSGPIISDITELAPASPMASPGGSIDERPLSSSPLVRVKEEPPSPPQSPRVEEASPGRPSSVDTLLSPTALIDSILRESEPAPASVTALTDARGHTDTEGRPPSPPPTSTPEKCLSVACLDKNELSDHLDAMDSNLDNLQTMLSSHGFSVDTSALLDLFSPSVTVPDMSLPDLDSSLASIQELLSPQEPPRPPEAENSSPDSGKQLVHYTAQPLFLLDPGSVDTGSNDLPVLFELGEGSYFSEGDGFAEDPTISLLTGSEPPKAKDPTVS
How it was run: as §1

SPIC = molecular target: T2, SPIC (Homo sapiens, UniProt Q8N5J4 1-248); settings: protein: recombinant; tags: N-terminal GST; dsDNA, one strand shown
T2 sequence: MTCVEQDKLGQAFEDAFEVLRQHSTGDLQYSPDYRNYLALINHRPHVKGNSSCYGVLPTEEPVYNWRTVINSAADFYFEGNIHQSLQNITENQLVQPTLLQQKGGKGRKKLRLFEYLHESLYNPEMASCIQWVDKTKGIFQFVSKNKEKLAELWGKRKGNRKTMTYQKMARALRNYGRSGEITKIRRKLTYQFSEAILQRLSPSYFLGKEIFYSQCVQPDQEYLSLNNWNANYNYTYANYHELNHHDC
How it was run: as §1

ELF4 = ELF4 (Homo sapiens, UniProt Q99607 1-663); settings: protein: recombinant; tags: N-terminal GST; dsDNA, one strand shown
ELF4, sequence (Q99607 whole entry): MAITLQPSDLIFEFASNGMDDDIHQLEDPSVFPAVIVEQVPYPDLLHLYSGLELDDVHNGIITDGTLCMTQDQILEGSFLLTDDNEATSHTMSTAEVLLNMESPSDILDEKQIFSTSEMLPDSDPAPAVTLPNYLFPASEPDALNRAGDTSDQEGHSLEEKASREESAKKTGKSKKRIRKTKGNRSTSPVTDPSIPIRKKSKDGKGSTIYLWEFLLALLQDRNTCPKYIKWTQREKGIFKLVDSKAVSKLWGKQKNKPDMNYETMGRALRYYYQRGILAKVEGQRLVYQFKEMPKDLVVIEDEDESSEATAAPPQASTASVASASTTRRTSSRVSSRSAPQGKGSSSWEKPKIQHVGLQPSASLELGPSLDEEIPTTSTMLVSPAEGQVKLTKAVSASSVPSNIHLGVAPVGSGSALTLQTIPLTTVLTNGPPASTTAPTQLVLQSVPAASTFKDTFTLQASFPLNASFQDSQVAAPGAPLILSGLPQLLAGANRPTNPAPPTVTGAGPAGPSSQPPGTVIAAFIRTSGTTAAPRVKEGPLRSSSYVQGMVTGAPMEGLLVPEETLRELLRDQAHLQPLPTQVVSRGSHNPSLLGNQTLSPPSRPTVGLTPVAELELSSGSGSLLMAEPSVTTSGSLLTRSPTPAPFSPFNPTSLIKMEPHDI
How it was run: as §1

ELK4 = molecular target: T3, ELK4 (Homo sapiens, UniProt P28324-2 1-405); settings: protein: recombinant; tags: N-terminal GST; dsDNA, one strand shown
T3 sequence: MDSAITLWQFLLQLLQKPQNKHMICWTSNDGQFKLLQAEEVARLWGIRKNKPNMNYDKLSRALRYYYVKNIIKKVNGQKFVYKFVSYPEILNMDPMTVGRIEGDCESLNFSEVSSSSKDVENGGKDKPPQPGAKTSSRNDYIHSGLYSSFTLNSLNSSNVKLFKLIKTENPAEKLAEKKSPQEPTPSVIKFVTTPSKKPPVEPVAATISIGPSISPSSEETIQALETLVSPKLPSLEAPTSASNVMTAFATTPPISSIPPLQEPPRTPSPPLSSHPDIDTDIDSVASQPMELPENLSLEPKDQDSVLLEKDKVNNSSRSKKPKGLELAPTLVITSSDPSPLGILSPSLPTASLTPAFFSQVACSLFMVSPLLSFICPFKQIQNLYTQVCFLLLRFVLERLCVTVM
How it was run: as §1

ETV2 = molecular target: T4, ETV2 (Homo sapiens, UniProt O00321 1-342); settings: protein: recombinant; tags: N-terminal GST; dsDNA, one strand shown
T4 sequence: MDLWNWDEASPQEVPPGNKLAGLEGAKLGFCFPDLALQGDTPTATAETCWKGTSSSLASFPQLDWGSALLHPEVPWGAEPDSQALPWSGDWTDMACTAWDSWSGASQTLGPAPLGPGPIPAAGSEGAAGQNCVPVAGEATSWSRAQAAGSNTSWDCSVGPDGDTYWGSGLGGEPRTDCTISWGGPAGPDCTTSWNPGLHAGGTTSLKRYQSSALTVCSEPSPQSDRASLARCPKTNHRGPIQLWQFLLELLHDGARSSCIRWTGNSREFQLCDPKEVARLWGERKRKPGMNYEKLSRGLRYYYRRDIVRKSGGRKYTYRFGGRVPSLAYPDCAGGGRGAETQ
How it was run: as §1

ELF3 = molecular target: T5, ELF3 (Homo sapiens, UniProt P78545 1-371); settings: protein: recombinant; tags: N-terminal GST; dsDNA, one strand shown
T5 sequence: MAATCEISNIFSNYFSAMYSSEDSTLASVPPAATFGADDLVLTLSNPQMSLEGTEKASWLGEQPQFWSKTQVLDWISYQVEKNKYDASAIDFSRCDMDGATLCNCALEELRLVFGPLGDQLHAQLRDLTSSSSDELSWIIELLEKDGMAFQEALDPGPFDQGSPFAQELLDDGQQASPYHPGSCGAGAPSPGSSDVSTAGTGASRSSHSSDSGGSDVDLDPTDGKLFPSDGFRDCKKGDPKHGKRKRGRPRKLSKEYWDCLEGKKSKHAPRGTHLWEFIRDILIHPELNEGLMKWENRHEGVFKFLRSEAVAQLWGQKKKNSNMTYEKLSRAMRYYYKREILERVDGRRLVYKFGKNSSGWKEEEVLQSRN
How it was run: as §1

ETV1 = ETV1 (Homo sapiens, UniProt P50549 1-477); settings: protein: recombinant; tags: N-terminal GST; dsDNA, one strand shown
ETV1, sequence (P50549 whole entry): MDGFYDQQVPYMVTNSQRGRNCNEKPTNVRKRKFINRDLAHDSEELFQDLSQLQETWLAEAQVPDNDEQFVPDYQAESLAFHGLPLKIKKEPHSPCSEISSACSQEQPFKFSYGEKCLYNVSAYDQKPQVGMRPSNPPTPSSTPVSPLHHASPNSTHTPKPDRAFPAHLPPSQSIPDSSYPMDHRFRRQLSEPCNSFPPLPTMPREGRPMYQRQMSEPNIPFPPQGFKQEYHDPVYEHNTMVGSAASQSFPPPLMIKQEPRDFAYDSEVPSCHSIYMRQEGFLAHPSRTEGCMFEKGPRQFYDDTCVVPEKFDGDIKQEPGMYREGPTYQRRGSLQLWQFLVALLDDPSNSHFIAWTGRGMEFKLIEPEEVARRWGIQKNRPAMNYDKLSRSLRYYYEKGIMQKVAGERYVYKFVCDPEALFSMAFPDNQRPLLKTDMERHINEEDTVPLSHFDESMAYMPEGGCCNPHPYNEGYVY
How it was run: as §1

ERF = molecular target: T6, ERF (Homo sapiens, UniProt P50548 1-548); settings: protein: recombinant; tags: N-terminal GST; dsDNA, one strand shown
T6 sequence: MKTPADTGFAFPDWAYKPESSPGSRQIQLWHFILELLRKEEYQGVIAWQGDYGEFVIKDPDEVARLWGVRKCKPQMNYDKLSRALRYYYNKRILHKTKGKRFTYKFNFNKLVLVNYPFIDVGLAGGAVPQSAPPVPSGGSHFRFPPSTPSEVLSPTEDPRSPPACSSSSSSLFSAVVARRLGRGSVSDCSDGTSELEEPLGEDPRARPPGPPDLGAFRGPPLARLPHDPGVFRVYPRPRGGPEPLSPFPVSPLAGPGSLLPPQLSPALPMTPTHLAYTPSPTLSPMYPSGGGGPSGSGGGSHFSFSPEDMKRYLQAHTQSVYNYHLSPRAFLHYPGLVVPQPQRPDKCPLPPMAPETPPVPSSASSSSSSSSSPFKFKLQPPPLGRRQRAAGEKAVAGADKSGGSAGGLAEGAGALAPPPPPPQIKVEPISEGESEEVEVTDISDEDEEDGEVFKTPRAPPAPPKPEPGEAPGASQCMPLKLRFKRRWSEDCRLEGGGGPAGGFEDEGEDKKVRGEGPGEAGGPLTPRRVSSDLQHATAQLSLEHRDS
How it was run: as §1

ETV3L = molecular target: T7, ETV3L (Homo sapiens, UniProt Q6ZN32 1-361); settings: protein: recombinant; tags: N-terminal GST; dsDNA, one strand shown
T7 sequence: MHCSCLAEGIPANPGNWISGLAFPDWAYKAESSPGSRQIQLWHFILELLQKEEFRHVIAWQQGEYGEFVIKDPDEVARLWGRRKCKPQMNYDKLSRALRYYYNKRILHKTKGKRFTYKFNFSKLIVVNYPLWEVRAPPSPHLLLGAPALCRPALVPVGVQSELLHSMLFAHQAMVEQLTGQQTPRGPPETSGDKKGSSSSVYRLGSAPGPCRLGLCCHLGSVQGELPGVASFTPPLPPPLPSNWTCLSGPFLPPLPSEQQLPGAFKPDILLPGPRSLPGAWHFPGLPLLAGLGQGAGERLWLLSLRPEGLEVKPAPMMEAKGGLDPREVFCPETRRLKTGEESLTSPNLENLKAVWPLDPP
How it was run: as §1

ETS2 = molecular target: T8, ETS2 (Homo sapiens, UniProt P15036 1-469); settings: protein: recombinant; tags: N-terminal GST; dsDNA, one strand shown
T8 sequence: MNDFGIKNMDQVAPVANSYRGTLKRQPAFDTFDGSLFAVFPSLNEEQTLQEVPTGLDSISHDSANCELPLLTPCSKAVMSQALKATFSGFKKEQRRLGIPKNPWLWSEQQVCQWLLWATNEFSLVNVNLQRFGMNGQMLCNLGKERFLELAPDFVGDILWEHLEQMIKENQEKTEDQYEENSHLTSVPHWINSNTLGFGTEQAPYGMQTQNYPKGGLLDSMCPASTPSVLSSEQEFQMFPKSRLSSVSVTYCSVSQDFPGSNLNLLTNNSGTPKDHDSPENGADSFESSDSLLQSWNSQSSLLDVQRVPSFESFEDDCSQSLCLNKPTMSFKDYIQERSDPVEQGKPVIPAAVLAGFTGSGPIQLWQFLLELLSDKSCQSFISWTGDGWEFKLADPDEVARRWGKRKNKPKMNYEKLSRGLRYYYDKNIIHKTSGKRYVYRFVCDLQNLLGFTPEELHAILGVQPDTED
How it was run: as §1

SPDEF = molecular target: T9, SPDEF (Homo sapiens, UniProt O95238 1-335); settings: protein: recombinant; tags: N-terminal GST; dsDNA, one strand shown
T9 sequence: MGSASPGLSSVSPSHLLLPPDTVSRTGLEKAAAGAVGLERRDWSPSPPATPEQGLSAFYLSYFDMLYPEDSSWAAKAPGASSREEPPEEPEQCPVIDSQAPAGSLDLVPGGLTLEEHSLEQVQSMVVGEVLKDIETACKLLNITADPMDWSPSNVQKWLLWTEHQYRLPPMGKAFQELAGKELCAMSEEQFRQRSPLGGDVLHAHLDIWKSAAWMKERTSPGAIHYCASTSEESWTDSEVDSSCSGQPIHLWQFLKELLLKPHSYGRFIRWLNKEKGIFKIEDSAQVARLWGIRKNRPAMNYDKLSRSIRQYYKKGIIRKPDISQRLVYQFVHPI
How it was run: as §1

ETV7 = molecular target: T10, ETV7 (Homo sapiens, UniProt Q9Y603 1-341); settings: protein: recombinant; tags: N-terminal GST; dsDNA, one strand shown
T10 sequence: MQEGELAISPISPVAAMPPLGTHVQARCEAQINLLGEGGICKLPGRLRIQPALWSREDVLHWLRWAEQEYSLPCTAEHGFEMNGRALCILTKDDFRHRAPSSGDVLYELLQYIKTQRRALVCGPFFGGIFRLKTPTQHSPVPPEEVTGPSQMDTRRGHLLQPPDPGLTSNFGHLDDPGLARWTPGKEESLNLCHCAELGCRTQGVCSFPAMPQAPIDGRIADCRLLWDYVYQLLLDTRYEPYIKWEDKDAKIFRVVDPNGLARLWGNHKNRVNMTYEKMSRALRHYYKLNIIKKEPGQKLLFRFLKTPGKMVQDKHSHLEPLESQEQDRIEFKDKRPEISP
How it was run: as §1

ELF5 = molecular target: T11, ELF5 (Homo sapiens, UniProt Q9UKW6-2 1-255); settings: protein: recombinant; tags: N-terminal GST; dsDNA, one strand shown
T11 sequence: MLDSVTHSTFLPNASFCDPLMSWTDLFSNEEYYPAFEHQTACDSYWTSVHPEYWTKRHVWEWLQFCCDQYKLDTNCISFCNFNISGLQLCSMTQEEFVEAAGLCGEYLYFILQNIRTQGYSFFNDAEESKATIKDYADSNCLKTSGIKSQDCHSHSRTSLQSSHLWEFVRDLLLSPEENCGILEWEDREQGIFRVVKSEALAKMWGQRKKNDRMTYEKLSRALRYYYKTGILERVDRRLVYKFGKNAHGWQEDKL
How it was run: as §1

ETV3 = molecular target: T12, ETV3 (Homo sapiens, UniProt P41162-2 1-143); settings: protein: recombinant; tags: N-terminal GST; dsDNA, one strand shown
T12 sequence: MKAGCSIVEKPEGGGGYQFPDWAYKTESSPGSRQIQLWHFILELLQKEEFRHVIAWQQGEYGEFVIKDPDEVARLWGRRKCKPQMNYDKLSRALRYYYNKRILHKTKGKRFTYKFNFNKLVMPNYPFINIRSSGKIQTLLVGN
How it was run: as §1

ETV6 = ETV6 (Homo sapiens, UniProt P41212 1-452); settings: protein: recombinant; tags: N-terminal GST; dsDNA, one strand shown
ETV6, sequence (P41212 whole entry): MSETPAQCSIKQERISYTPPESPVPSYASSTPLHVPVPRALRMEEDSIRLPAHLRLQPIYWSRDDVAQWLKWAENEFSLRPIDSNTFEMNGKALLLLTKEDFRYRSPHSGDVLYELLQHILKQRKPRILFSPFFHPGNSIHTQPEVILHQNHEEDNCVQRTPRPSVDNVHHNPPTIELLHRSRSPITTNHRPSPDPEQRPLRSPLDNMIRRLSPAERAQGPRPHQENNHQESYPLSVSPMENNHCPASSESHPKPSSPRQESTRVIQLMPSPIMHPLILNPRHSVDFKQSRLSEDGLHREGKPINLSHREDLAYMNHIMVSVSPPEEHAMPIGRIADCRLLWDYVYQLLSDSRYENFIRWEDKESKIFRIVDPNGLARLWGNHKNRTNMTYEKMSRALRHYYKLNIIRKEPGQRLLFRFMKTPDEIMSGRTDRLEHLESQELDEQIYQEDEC
How it was run: as §1

CRX = CRX (Homo sapiens, UniProt O43186 1-299); settings: protein: recombinant; tags: N-terminal GST; dsDNA, one strand shown
CRX, sequence (O43186 whole entry): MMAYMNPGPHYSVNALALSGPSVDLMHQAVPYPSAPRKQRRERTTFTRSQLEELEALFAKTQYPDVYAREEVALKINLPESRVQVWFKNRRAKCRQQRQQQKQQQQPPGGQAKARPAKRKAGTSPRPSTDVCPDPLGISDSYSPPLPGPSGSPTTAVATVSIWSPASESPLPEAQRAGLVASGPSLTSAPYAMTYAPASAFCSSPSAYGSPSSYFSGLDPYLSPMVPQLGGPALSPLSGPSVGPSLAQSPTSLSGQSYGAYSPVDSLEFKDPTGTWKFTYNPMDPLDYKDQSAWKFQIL
How it was run: as §1

Sequence	binding signal (FEV)	binding signal (ETV5)	binding signal (HSF1)	binding signal (SPIC)	binding signal (ELF4)	binding signal (ELK4)	binding signal (ETV2)	binding signal (ELF3)	binding signal (ETV1)	binding signal (ERF)	binding signal (ETV3L)	binding signal (ETS2)	binding signal (SPDEF)	binding signal (ETV7)	binding signal (ELF5)	binding signal (ETV3)	binding signal (ETV6)	binding signal (CRX)
TGACAT	1.23 fold enrichment (6-mer frequency, TF over GST control)	1.26 fold enrichment (6-mer frequency, TF over GST control)	1.01 fold enrichment (6-mer frequency, TF over GST control)	1.07 fold enrichment (6-mer frequency, TF over GST control)	1.24 fold enrichment (6-mer frequency, TF over GST control)	1.3 fold enrichment (6-mer frequency, TF over GST control)	1.18 fold enrichment (6-mer frequency, TF over GST control)	1.25 fold enrichment (6-mer frequency, TF over GST control)	1.23 fold enrichment (6-mer frequency, TF over GST control)	1.21 fold enrichment (6-mer frequency, TF over GST control)	1.28 fold enrichment (6-mer frequency, TF over GST control)	1.3 fold enrichment (6-mer frequency, TF over GST control)	1.25 fold enrichment (6-mer frequency, TF over GST control)	1.25 fold enrichment (6-mer frequency, TF over GST control)	1.22 fold enrichment (6-mer frequency, TF over GST control)	1.26 fold enrichment (6-mer frequency, TF over GST control)	1.37 fold enrichment (6-mer frequency, TF over GST control)	
AGGTTT		1.05 fold enrichment (6-mer frequency, TF over GST control)	1.04 fold enrichment (6-mer frequency, TF over GST control)	1.03 fold enrichment (6-mer frequency, TF over GST control)	1.07 fold enrichment (6-mer frequency, TF over GST control)	1.06 fold enrichment (6-mer frequency, TF over GST control)	1.05 fold enrichment (6-mer frequency, TF over GST control)	1.07 fold enrichment (6-mer frequency, TF over GST control)	1.1 fold enrichment (6-mer frequency, TF over GST control)	1.13 fold enrichment (6-mer frequency, TF over GST control)		1.01 fold enrichment (6-mer frequency, TF over GST control)	1.02 fold enrichment (6-mer frequency, TF over GST control)	1.08 fold enrichment (6-mer frequency, TF over GST control)	1.04 fold enrichment (6-mer frequency, TF over GST control)	1.11 fold enrichment (6-mer frequency, TF over GST control)	1.03 fold enrichment (6-mer frequency, TF over GST control)	1.19 fold enrichment (6-mer frequency, TF over GST control)
